Experiments:
Test in all cases: DAPPL (digital affinity profiling via proximity ligation, sequencing); 10 mM Tris-HCl pH 7.5, 50 mM NaCl, 1 mM DTT, 4% glycerol, room temperature, 30 min; GST-TFs on glutathione beads, 16-mer random dsDNA library, 0.1% formaldehyde crosslink after washing; high values mean tight binding
[1] = molecular target: T1, FLI1 (Homo sapiens, UniProt Q01543 1-452); details: protein: recombinant; tags: N-terminal GST; dsDNA, one strand shown
T1 sequence: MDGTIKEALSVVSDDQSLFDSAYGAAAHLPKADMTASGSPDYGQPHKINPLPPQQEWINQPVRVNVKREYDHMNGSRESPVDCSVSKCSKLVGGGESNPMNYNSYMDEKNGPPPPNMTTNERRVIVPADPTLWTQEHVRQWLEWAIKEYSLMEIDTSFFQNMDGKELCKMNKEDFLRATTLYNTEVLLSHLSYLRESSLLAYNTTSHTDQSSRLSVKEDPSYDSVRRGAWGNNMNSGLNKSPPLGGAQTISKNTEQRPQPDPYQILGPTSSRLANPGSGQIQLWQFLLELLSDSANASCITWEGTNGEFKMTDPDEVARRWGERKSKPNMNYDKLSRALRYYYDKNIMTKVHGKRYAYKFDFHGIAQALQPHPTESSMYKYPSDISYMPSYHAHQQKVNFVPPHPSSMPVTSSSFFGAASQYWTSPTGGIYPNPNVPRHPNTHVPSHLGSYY
Outline: (§1)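 Binding signal is given per hexamer as its read frequency for a factor divided by its frequency in the tag-only sample. GST-fused human transcription factors were expressed in yeast, captured on glutathione beads, barcoded with DNA and pooled with that sample, then incubated with 200 nmole of a 16-mer random double-stranded DNA library in Tris/NaCl/DTT/glycerol buffer for 30 min at room temperature. The pools were then washed, crosslinked, proximity-ligated, amplified by PCR and sequenced on an Illumina NextSeq500.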

[2] = molecular target: T2, ELK1 (Homo sapiens, UniProt P19419 1-428); details: protein: recombinant; tags: N-terminal GST; dsDNA, one strand shown
T2 sequence: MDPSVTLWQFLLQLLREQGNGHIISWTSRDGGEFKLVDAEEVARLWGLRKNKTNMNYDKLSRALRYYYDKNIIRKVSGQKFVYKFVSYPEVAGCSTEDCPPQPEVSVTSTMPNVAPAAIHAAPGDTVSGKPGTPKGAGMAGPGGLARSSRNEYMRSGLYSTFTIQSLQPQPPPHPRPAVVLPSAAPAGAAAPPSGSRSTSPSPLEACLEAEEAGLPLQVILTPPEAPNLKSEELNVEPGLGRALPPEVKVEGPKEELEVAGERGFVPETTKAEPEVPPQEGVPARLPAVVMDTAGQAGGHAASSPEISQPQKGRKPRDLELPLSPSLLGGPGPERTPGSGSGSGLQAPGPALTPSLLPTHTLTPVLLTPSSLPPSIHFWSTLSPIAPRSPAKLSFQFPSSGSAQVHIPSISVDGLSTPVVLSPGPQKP
Outline: as §1

[3] = molecular target: T3, GABPA (Homo sapiens, UniProt Q06546 1-454); details: protein: recombinant; tags: N-terminal GST; dsDNA, one strand shown
T3 sequence: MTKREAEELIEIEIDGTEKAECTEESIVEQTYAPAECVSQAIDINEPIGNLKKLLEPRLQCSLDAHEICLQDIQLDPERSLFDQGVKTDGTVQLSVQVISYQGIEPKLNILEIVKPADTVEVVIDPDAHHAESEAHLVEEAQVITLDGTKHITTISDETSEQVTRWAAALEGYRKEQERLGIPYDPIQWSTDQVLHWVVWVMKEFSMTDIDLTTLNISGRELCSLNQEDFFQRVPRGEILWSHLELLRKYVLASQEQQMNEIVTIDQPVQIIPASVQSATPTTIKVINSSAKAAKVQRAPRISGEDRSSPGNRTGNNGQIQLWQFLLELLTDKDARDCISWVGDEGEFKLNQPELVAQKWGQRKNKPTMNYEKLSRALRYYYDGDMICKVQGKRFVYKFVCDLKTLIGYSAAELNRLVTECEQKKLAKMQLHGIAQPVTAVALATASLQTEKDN
Outline: as §1

[4] = molecular target: T4, ERG (Homo sapiens, UniProt P11308 1-479); details: protein: recombinant; tags: N-terminal GST; dsDNA, one strand shown
T4 sequence: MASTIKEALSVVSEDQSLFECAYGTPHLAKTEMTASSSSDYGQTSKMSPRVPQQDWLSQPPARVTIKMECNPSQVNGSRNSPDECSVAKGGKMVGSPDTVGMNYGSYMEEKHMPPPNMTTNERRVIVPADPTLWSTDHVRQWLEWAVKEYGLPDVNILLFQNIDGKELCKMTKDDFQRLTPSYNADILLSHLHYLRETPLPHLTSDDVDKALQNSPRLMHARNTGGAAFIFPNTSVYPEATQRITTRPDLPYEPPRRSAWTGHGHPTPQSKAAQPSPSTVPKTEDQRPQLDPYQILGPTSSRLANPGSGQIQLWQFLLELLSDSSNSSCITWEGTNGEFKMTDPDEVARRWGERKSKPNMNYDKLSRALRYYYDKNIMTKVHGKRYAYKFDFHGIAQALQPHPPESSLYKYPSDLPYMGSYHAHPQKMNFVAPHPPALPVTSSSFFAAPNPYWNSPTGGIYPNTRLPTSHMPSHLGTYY
Outline: as §1

[5] = molecular target: ELF1 (Homo sapiens, UniProt P32519 1-619); details: protein: recombinant; tags: N-terminal GST; dsDNA, one strand shown
Chain of ELF1 (P32519 whole entry): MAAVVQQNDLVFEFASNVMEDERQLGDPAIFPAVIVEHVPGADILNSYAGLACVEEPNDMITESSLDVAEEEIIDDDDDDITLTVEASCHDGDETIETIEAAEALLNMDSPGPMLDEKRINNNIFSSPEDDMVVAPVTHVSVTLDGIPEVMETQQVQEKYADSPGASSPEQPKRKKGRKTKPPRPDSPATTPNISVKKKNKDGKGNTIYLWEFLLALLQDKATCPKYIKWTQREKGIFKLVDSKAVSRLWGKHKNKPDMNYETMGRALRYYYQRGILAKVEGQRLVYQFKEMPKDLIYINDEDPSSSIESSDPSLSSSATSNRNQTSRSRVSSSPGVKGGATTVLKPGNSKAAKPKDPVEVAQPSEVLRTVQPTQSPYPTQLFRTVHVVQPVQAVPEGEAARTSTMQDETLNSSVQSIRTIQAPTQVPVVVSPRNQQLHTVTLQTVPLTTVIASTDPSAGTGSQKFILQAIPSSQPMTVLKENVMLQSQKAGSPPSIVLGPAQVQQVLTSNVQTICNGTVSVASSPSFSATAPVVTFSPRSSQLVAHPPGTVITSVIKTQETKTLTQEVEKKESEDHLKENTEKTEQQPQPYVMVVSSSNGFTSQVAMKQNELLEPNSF
Outline: as §1

[6] = molecular target: T5, EHF (Homo sapiens, UniProt Q9NZC4 1-300); details: protein: recombinant; tags: N-terminal GST; dsDNA, one strand shown
T5 sequence: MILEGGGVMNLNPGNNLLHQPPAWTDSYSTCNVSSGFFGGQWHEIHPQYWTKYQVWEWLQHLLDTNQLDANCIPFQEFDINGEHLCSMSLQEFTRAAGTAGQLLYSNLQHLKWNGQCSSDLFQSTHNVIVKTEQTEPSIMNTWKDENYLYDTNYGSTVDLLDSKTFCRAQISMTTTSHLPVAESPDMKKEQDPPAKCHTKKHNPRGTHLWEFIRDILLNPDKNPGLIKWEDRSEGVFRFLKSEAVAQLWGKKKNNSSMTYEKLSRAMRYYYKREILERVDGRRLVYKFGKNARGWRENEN
Outline: as §1

[7] = molecular target: SPI1 (Homo sapiens, UniProt P17947 1-270); details: protein: recombinant; tags: N-terminal GST; dsDNA, one strand shown
Outline: as §1

[8] = molecular target: SPIB (Homo sapiens, UniProt Q01892 1-262); details: protein: recombinant; tags: N-terminal GST; dsDNA, one strand shown
Chain of SPIB (Q01892 whole entry): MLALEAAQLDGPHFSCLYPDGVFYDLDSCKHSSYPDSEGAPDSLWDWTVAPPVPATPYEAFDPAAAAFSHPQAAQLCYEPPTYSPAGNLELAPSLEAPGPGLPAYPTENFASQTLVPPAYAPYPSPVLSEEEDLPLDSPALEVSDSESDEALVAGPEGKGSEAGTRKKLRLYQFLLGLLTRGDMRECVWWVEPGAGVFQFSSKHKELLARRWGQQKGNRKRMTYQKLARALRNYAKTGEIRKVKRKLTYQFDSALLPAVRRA
Outline: as §1

[9] = molecular target: T6, ELK3 (Homo sapiens, UniProt P41970 1-407); details: protein: recombinant; tags: N-terminal GST; dsDNA, one strand shown
T6 sequence: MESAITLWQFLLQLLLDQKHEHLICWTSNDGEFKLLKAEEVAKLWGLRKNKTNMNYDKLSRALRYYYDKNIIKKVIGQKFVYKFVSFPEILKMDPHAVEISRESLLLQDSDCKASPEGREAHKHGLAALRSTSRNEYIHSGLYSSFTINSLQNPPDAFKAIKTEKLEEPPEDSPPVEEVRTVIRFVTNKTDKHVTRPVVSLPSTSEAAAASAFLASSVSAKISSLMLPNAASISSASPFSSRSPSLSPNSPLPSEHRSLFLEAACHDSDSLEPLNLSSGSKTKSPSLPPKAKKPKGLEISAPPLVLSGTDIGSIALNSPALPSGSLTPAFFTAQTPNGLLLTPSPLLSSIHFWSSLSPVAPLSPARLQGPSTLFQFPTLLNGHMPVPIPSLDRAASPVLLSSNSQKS
Outline: as §1

[10] = molecular target: T7, FEV (Homo sapiens, UniProt Q99581 1-238); details: protein: recombinant; tags: N-terminal GST; dsDNA, one strand shown
T7 sequence: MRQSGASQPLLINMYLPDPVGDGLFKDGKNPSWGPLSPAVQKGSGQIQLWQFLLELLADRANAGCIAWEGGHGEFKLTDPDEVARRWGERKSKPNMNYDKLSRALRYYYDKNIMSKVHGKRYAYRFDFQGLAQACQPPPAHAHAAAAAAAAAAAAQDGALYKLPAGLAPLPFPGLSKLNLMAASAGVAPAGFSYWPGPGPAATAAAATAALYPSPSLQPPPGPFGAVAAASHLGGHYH
Outline: as §1

[11] = molecular target: ETV5 (Homo sapiens, UniProt P41161 1-510); details: protein: recombinant; tags: N-terminal GST; dsDNA, one strand shown
Chain of ETV5 (P41161 whole entry): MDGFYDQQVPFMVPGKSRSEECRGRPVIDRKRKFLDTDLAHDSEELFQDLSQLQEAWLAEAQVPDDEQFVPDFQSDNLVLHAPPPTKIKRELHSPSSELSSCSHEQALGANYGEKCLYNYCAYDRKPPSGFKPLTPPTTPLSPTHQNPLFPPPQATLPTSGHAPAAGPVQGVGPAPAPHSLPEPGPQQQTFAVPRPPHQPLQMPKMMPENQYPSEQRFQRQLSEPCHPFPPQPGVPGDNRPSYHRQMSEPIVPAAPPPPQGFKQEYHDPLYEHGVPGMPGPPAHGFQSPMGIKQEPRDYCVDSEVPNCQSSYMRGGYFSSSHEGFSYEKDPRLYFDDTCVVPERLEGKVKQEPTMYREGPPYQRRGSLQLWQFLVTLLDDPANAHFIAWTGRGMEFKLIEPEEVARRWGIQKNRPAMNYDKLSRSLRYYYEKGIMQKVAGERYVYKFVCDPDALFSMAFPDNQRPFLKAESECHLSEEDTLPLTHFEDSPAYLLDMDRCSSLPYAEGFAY
Outline: as §1

[12] = molecular target: HSF1 (Homo sapiens, UniProt Q00613 1-529); details: protein: recombinant; tags: N-terminal GST; chain copies: 3; dsDNA, one strand shown
Chain of HSF1 (Q00613 whole entry): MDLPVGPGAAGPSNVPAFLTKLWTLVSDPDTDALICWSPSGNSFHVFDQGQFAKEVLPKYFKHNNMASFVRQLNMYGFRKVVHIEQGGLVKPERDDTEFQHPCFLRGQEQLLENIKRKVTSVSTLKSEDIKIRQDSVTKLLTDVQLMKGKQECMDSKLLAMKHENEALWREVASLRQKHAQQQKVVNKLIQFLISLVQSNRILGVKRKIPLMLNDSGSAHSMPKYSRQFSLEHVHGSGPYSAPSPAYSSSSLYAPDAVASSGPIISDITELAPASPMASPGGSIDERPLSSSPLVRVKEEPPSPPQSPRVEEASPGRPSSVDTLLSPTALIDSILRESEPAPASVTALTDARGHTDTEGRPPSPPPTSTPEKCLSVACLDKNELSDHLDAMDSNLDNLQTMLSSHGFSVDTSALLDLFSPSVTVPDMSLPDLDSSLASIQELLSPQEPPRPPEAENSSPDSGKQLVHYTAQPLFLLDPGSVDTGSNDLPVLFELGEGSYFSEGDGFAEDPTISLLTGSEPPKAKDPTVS
Outline: as §1

[13] = molecular target: T8, SPIC (Homo sapiens, UniProt Q8N5J4 1-248); details: protein: recombinant; tags: N-terminal GST; dsDNA, one strand shown
T8 sequence: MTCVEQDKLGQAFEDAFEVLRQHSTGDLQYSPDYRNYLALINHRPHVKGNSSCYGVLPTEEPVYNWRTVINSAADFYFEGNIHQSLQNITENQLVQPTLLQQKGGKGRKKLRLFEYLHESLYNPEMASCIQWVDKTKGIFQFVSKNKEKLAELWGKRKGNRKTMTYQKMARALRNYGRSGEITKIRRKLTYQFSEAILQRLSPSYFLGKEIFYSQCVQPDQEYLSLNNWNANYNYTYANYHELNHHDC
Outline: as §1

[14] = molecular target: ELF4 (Homo sapiens, UniProt Q99607 1-663); details: protein: recombinant; tags: N-terminal GST; dsDNA, one strand shown
Chain of ELF4 (Q99607 whole entry): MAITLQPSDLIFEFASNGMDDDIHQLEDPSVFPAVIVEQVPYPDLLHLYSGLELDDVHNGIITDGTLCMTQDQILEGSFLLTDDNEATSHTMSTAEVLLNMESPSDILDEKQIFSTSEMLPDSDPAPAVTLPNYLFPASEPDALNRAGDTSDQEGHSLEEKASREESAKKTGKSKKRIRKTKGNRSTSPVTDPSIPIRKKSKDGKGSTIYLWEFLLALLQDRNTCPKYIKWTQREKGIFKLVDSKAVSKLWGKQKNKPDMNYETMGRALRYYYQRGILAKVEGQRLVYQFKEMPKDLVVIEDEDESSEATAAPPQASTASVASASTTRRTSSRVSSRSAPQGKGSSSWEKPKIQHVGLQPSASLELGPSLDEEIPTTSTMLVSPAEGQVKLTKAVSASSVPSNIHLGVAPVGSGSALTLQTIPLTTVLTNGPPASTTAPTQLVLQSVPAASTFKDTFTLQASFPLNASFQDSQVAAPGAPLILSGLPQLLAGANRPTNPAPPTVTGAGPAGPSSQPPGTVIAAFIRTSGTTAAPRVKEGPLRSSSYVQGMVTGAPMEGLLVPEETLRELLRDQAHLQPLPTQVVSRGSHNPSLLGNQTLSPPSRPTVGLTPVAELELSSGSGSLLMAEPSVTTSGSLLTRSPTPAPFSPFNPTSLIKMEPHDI
Outline: as §1

[15] = molecular target: T9, ELK4 (Homo sapiens, UniProt P28324-2 1-405); details: protein: recombinant; tags: N-terminal GST; dsDNA, one strand shown
T9 sequence: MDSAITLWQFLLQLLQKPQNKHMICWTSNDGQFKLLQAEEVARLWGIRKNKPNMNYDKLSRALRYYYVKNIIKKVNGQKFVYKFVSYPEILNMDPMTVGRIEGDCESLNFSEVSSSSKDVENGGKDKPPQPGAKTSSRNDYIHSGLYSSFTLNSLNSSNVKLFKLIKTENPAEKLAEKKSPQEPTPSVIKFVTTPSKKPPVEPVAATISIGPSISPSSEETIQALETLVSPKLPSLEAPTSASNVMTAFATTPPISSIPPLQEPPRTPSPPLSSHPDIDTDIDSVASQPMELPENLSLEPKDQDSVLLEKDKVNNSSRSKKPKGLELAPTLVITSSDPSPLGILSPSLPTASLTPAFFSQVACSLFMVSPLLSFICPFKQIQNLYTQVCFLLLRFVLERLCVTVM
Outline: as §1

[16] = molecular target: T10, ETV2 (Homo sapiens, UniProt O00321 1-342); details: protein: recombinant; tags: N-terminal GST; dsDNA, one strand shown
T10 sequence: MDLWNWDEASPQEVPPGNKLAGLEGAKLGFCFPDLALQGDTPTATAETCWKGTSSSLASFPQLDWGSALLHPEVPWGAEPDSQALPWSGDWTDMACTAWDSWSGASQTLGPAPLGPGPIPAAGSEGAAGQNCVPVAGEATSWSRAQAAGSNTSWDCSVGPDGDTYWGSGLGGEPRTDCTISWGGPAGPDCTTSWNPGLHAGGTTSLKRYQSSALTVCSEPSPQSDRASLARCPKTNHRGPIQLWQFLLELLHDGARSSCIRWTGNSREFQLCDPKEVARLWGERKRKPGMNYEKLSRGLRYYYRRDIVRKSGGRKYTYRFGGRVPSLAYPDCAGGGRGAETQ
Outline: as §1

[17] = molecular target: T11, ELF3 (Homo sapiens, UniProt P78545 1-371); details: protein: recombinant; tags: N-terminal GST; dsDNA, one strand shown
T11 sequence: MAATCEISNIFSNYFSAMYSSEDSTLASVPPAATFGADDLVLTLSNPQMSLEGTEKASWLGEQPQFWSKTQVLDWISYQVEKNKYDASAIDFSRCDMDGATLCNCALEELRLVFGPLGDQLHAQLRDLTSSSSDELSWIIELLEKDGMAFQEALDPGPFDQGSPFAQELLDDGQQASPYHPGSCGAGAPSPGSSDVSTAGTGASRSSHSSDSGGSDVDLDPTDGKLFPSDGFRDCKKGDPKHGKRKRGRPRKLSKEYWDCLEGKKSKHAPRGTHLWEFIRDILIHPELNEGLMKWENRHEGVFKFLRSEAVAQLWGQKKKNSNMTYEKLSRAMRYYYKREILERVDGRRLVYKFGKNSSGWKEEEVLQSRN
Outline: as §1

[18] = molecular target: CRX (Homo sapiens, UniProt O43186 1-299); details: protein: recombinant; tags: N-terminal GST; dsDNA, one strand shown
Chain of CRX (O43186 whole entry): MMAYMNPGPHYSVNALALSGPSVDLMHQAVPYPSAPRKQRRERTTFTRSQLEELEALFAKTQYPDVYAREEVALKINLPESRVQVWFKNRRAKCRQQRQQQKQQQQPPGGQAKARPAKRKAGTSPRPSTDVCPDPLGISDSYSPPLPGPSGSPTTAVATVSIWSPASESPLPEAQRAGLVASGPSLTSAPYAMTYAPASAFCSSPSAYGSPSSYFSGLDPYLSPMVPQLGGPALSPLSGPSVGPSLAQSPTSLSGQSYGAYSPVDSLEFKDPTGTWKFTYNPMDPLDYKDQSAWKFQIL
Outline: as §1

[19] = molecular target: ETV1 (Homo sapiens, UniProt P50549 1-477); details: protein: recombinant; tags: N-terminal GST; dsDNA, one strand shown
Chain of ETV1 (P50549 whole entry): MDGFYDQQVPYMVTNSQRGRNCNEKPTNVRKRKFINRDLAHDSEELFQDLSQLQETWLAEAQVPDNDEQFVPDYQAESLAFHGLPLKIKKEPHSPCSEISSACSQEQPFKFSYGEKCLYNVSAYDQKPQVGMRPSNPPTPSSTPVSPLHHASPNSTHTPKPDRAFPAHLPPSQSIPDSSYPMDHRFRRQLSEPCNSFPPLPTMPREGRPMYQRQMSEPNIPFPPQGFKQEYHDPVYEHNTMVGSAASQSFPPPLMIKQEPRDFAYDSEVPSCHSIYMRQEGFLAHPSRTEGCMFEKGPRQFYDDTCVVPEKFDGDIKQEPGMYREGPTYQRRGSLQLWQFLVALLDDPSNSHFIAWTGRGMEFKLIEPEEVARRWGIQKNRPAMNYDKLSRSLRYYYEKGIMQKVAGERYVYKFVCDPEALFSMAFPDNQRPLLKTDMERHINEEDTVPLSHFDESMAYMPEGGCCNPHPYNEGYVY
Outline: as §1

## AAATCA
[1]
  binding signal: 1.12 fold enrichment (6-mer frequency, TF over GST control)
[2]
  binding signal: 1.19 fold enrichment (6-mer frequency, TF over GST control)
[3]
  binding signal: 1.19 fold enrichment (6-mer frequency, TF over GST control)
[4]
  binding signal: 1.18 fold enrichment (6-mer frequency, TF over GST control)
[5]
  binding signal: 1.21 fold enrichment (6-mer frequency, TF over GST control)
[6]
  binding signal: 1.25 fold enrichment (6-mer frequency, TF over GST control)
[7]
  binding signal: 1.26 fold enrichment (6-mer frequency, TF over GST control)
[8]
  binding signal: 1.2 fold enrichment (6-mer frequency, TF over GST control)
[9]
  binding signal: 1.18 fold enrichment (6-mer frequency, TF over GST control)
[10]
  binding signal: 1.2 fold enrichment (6-mer frequency, TF over GST control)
[11]
  binding signal: 1.26 fold enrichment (6-mer frequency, TF over GST control)
[12]
  binding signal: 1.17 fold enrichment (6-mer frequency, TF over GST control)
[13]
  binding signal: 1.18 fold enrichment (6-mer frequency, TF over GST control)
[14]
  binding signal: 1.24 fold enrichment (6-mer frequency, TF over GST control)
[15]
  binding signal: 1.23 fold enrichment (6-mer frequency, TF over GST control)
[16]
  binding signal: 1.39 fold enrichment (6-mer frequency, TF over GST control)
[17]
  binding signal: 1.27 fold enrichment (6-mer frequency, TF over GST control)
[18]
  binding signal: 1.33 fold enrichment (6-mer frequency, TF over GST control)
[19]
  binding signal: 1.18 fold enrichment (6-mer frequency, TF over GST control)
